From the supplement of paper PMC8728848
The full list was thinned out, with the strongest signals kept by preference.

What was measured:
Assay in all cases: glycan array binding signal (z-score within array); higher = stronger binding
Conditions in all cases: glycan notation: IUPAC condensed, linker removed
Fuc(a1-2)Gal(b1-4)GlcNAc = molecular target: Fuc(a1-2)Gal(b1-4)GlcNAc
In short: (§1)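 From the Consortium for Functional Glycomics database, 3228 arrays were curated, keeping only those whose protein sequence was available. Binding is given as a within-array Z-score averaged across arrays sharing a protein sequence and across linkers. Negative Z-scores can be read as non-binding.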

[1] = molecular target: Fuc(a1-2)Gal(b1-4)GlcNAc(b1-3)Gal(b1-4)GlcNAc(b1-3)Gal(b1-4)GlcNAc
In short: as §1

[2] = molecular target: Fuc(a1-2)Gal(b1-4)[Fuc(a1-3)]GlcNAc
In short: as §1

Fuc(a1-2)Gal6S(b1-4)Glc = molecular target: Fuc(a1-2)Gal6S(b1-4)Glc
In short: as §1

[3] = molecular target: Fuc(a1-2)Gal6S(b1-4)GlcNAc
In short: as §1

[4] = molecular target: Fuc(a1-2)[Gal(a1-3)]Gal(b1-4)GlcNAc
In short: as §1

[5] = molecular target: Fuc(a1-2)[GalNAc(a1-3)]Gal(b1-3)GlcNAc(b1-2)Man(a1-3)[Fuc(a1-2)[GalNAc(a1-3)]Gal(b1-3)GlcNAc(b1-2)Man(a1-6)]Man(b1-4)GlcNAc(b1-4)GlcNAc
In short: as §1

[6] = molecular target: Fuc(a1-2)[GalNAc(a1-3)]Gal(b1-4)GlcNAc
In short: as §1

[7] = molecular target: Fuc(a1-3)[Gal(b1-4)]GlcNAc(b1-2)Man(a1-6)[Gal(b1-4)GlcNAc(b1-2)Man(a1-3)]Man(b1-4)GlcNAc(b1-4)GlcNAc
In short: as §1

[8] = molecular target: Gal(a1-3)Gal(b1-3)GlcNAc(b1-2)Man(a1-3)[Gal(a1-3)Gal(b1-3)GlcNAc(b1-2)Man(a1-6)]Man(b1-4)GlcNAc(b1-4)GlcNAc
In short: as §1

[9] = molecular target: Gal(a1-4)Gal(b1-3)GlcNAc(b1-2)Man(a1-3)[Gal(a1-4)Gal(b1-3)GlcNAc(b1-2)Man(a1-6)]Man(b1-4)GlcNAc(b1-4)GlcNAc
In short: as §1

[10] = molecular target: Gal(a1-4)Gal(b1-4)GlcNAc(b1-2)Man(a1-3)[Gal(a1-4)Gal(b1-4)GlcNAc(b1-2)Man(a1-6)]Man(b1-4)GlcNAc(b1-4)GlcNAc
In short: as §1

Gal(b1-3)Gal = molecular target: Gal(b1-3)Gal
In short: as §1

Gal(b1-3)Gal(b1-4)GlcNAc = molecular target: Gal(b1-3)Gal(b1-4)GlcNAc
In short: as §1

[11] = molecular target: Gal(b1-3)GalNAc(a1-3)[Fuc(a1-2)]Gal(b1-4)GlcNAc
In short: as §1

[12] = molecular target: Gal(b1-3)GlcNAc(b1-3)Gal(b1-4)GlcNAc(b1-6)[Gal(b1-3)GlcNAc(b1-3)]Gal(b1-4)Glc
In short: as §1

[13] = molecular target: Gal(b1-4)GlcNAc(a1-6)Gal(b1-4)GlcNAc
In short: as §1

[14] = molecular target: Gal(b1-4)GlcNAc(b1-2)Man(a1-3)[GlcNAc(b1-2)Man(a1-6)]Man(b1-4)GlcNAc(b1-4)GlcNAc
In short: as §1

[15] = molecular target: Gal3S(b1-4)[Fuc(a1-3)]Glc
In short: as §1

[16] = molecular target: GlcNAc(a1-4)Gal(b1-4)GlcNAc(b1-3)Gal(b1-4)Glc
In short: as §1

[17] = molecular target: GlcNAc(b1-2)[GlcNAc(b1-4)]Man(a1-3)[GlcNAc(b1-2)Man(a1-6)]Man(b1-4)GlcNAc(b1-4)GlcNAc
In short: as §1

[18] = molecular target: GlcNAc(b1-3)Gal(b1-4)GlcNAc
In short: as §1

[19] = molecular target: GlcNAc(b1-3)[GlcNAc(b1-4)][GlcNAc(b1-6)]GlcNAc
In short: as §1

[20] = molecular target: Man(a1-2)Man(a1-3)[Man(a1-2)Man(a1-6)]Man
In short: as §1

[21] = molecular target: Man(a1-2)Man(a1-3)[Man(a1-2)Man(a1-6)]Man(a1-6)[Man(a1-2)Man(a1-2)Man(a1-3)]Man
In short: as §1

[22] = molecular target: Neu5Ac(a2-3)Gal(b1-3)GlcNAc(b1-2)Man(a1-3)[Neu5Ac(a2-3)Gal(b1-3)GlcNAc(b1-2)Man(a1-6)]Man(b1-4)GlcNAc(b1-4)GlcNAc
In short: as §1

[23] = molecular target: Neu5Ac(a2-3)Gal(b1-3)GlcNAc(b1-3)Gal(b1-3)GlcNAc
In short: as §1

[24] = molecular target: Neu5Ac(a2-3)Gal(b1-3)GlcNAc(b1-3)Gal(b1-4)GlcNAc
In short: as §1

[25] = molecular target: Neu5Ac(a2-3)Gal(b1-3)[Neu5Ac(a2-3)Gal(b1-4)]GlcNAc
In short: as §1

[26] = molecular target: Neu5Ac(a2-3)Gal(b1-4)GlcNAc(b1-2)Man(a1-3)[GlcNAc(b1-2)Man(b1-4)GlcNAc(b1-2)Man(a1-6)]Man(b1-4)GlcNAc(b1-4)GlcNAc
In short: as §1

B1: Mincle (Homo sapiens), Q9ULY5 (protein)
chain: MNSSKSSETQCTERGCFSSQMFLWTVAGIPILFLSACFITRCVVTFRIFQTCDEKKFQLPENFTELSCYNYGSGSVKNCCPLNWEYFQSSCYFFSTDTISWALSLKNCSAMGAHLVVINSQEEQEFLSYKKPKMREFFIGLSDQVVEGQWQWVDGTPLTKSLSFWDVGEPNNIATLEDCATMRDSSNPRQNWNDVTCFLNYFRICEMVGINPLNKGKSL
glycan array binding signal (z-score) (Fuc(a1-2)Gal(b1-4)GlcNAc): -0.329 | glycan array binding signal (z-score) [1]: 0.144 | glycan array binding signal (z-score) [2]: -0.37 | glycan array binding signal (z-score) (Fuc(a1-2)Gal6S(b1-4)Glc): -0.325 | glycan array binding signal (z-score) [3]: -0.106 | glycan array binding signal (z-score) [4]: -0.111 | glycan array binding signal (z-score) [5]: 0.062 | glycan array binding signal (z-score) [6]: -0.289 | glycan array binding signal (z-score) [7]: 5.4 | glycan array binding signal (z-score) [8]: 4.69 | glycan array binding signal (z-score) [9]: 0.054 | glycan array binding signal (z-score) [10]: 3.26 | glycan array binding signal (z-score) (Gal(b1-3)Gal): -0.357 | glycan array binding signal (z-score) (Gal(b1-3)Gal(b1-4)GlcNAc): -0.566 | glycan array binding signal (z-score) [11]: -0.127 | glycan array binding signal (z-score) [12]: 6.4 | glycan array binding signal (z-score) [13]: -0.484 | glycan array binding signal (z-score) [14]: 0.969 | glycan array binding signal (z-score) [15]: -0.146 | glycan array binding signal (z-score) [16]: -0.295 | glycan array binding signal (z-score) [17]: -0.194 | glycan array binding signal (z-score) [18]: -0.245 | glycan array binding signal (z-score) [19]: -0.38 | glycan array binding signal (z-score) [20]: 0.813 | glycan array binding signal (z-score) [21]: 5 | glycan array binding signal (z-score) [22]: -0.71 | glycan array binding signal (z-score) [23]: -0.197 | glycan array binding signal (z-score) [24]: -0.575 | glycan array binding signal (z-score) [25]: -0.483 | glycan array binding signal (z-score) [26]: 3.33
